For 97 molecules, inhibition results are on record in PubChem BioAssay AID2315 (National Center for Advancing Translational Sciences (NCATS), 2010).

The whole screen tested about 290,000 compounds, of which about 27,000 (9.3%) were called active. The full list was thinned out, with actives kept by preference. Unmarked numbers belong to inactive results. Rule as the data show it: active = inhibition mostly above about 28% (no sharp cut-off); inactive = mostly below about 43%.

The experiment in a line: A qHTS for Small Molecule Inhibitors of Shiga Toxin. Also: 0% is about no effect. As to conditions: Vero cells, Shiga toxin protein synthesis inhibition reporter; at 38.7 µM, active compounds read high. Background: In qHTS, concentration-response curves come from the screen itself.
In general, inhibition refers to the relative decrease from the control value, in per cent. With `CC(=O)N1CCN(c2ccccc2NC(=S)NC(=O)c2cc3ccccc3o2)CC1`, the inhibition is -6.04%.

`CCc1c(C)nc(N)n2c(SCC(=O)NC3CCCCC3)nnc12`: the inhibition is -19.4%.

`O=C(C1CCCN(S(=O)(=O)c2ccc([N+](=O)[O-])cc2)C1)N1CCCCC1` (configuration not stated): the inhibition was 2.21%.

Take `O=C(CNC(=O)C(c1ccccc1)c1ccccc1)N/N=C\c1ccc2c(c1)OCO2`: the inhibition was 66.2% (active).

Take `Cc1cc(NC(=O)c2ccco2)c(=O)n(Cc2c(F)cccc2Cl)c1`: the inhibition is 1.74%.

Turning to `CCOc1ccc(NC(=O)CN2CCN(CC(=O)Nc3ccc(OC)cc3)CC2)cc1`, the inhibition is -3.78%.

Consider `Cc1ccc(NC(=O)CN2CCc3ccccc3C2)cc1C`, for which the inhibition is 17%.

Take `O=C(NCCCn1ccnc1)/C(=C\c1ccccc1F)NC(=O)c1ccccc1`: the inhibition was -7.27%.

Take `Cc1ccccc1OCC(=O)Nc1ccc(S(=O)(=O)N2CCOCC2)cc1`: the inhibition is -7.1%.

As for `Cc1ccc(C)c(-n2nnnc2SCC(=O)c2c(N)n(C)c(=O)n(C)c2=O)c1`, the inhibition is -10.4%.

As for `Cc1ccc(NC(=O)Cn2nnc(C(=O)NCc3ccco3)c2N)c(C)c1`, the inhibition was -2.94%.

For `CC1CCN(C(=O)Cn2nnnc2CN2CCOCC2)CC1`, the inhibition is 15.5%.

`CCCCCNC(=O)C1c2ccccc2Oc2ccccc21`: the inhibition was -12.3%.

For the molecule `CNC(=S)N/N=C1\C2CN3CCN(C2)CC1(c1ccccc1)C3`, the inhibition is 14%.

Consider `Oc1ccc(N2CCN(C(=S)NCc3ccccc3)CC2)cc1`, for which the inhibition is 17.4%.

As to `Cc1cc(Cl)ccc1OCCCC(=O)NCc1ccncc1`, the inhibition is 14.6%.

On to `Cc1ccc(Cc2cnc(NC(=O)/C(C#N)=C/c3ccc(-c4cccc([N+](=O)[O-])c4)o3)s2)cc1`, for which the inhibition is 19.7%.

With `COc1cccc(CNC(=O)C2CCCN(c3ncnc4c3nc3n4CCCCC3)C2)c1` (configuration not stated), the inhibition was -3.2%.

Regarding `COCCNC(=O)c1ccccc1NS(=O)(=O)c1ccc(C)c([N+](=O)[O-])c1`, the inhibition was -5.37%.

As for `Cc1cccc(NC(=S)NC23CN4CN(CN(C4)C2)C3)c1`, the inhibition was -10.3%.

With `COc1ccc(-c2nc(N)ncc2-c2ccc(Cl)cc2)c(O)c1`, the inhibition is 8.54%.

Turning to `C/C(=N\NC(=O)C1(C)CC1(Br)Br)c1ccc(C)cc1C` (configuration not stated), the inhibition was -7.42%.

As to `COc1cc(/C=C2/C(=O)ON=C2C)ccc1OCc1ccccc1F`, the inhibition is 145% (active).

For `Cc1cccc(CN2CCC(CNC(=O)Nc3ccc(F)c(Cl)c3)CC2)c1`, the inhibition is -4.78%.

Regarding `CCC(C)N1C(=O)S/C(=C/c2ccc(Sc3nc4ccccc4[nH]3)o2)C1=O` (configuration not stated), the inhibition is 11.8%.

Turning to `CC(=O)OCc1cc2cc(C)ccc2[nH]c1=O`, the inhibition is -8.28%.

Consider `CSCC[C@H](NC(=O)OC(C)(C)C)C(=O)N/N=C/c1cc2ccc(C)cc2nc1Cl`, for which the inhibition is -11.9%.

As to `c1csc(-c2nnc(COc3ncnc4sccc34)o2)c1`, the inhibition was 13.6%.

On to `CC(C)(C)NC(=O)c1cc(NC(=O)c2ccco2)cc(NC(=O)c2ccco2)c1`, for which the inhibition is 24.3%.

With `COc1ccc(/C(N)=N/OC(=O)Cc2ccccc2)cc1`, the inhibition is 90% (active).

As for `CCCCC(=O)N/N=C(\C)CC(=O)Nc1cc(Cl)ccc1OC`, the inhibition is 2.31%.

`CN(C)CCCNC(=S)N1CCN(c2nc(-c3ccccc3)cs2)CC1`: the inhibition is 23.7%.

`CC(C)(C)SCCNC(=O)c1cccc([N+](=O)[O-])c1`: the inhibition is -40.1% (active).

`Cc1cccc(NC(=O)c2cccc(C(F)(F)F)c2)c1`: the inhibition is 77.8% (active).

For the molecule `CN(C)/C(=N\OC(=O)c1ccccc1)c1nonc1N`, the inhibition was -8.6%.

Regarding `C#CC(C)(C)NC(=O)c1cnc(-c2ccccc2)nc1-c1ccccc1`, the inhibition was -5.15%.

As to `COc1ccc(C(=O)NNC(=S)NC(=O)c2ccccc2)cc1`, the inhibition is 31.4%.

For `COc1ccc(Cc2nc3ccc(C(=O)NCC4CCOCC4)cc3o2)cc1OC`, the inhibition is 37.2%.

Turning to `Cc1ccc(Cn2ncc3c4sc(C)cc4n(C)c3c2=O)c(C)c1`, the inhibition is -2.93%.

As for `Cc1c(Cl)c([N+](=O)[O-])nn1CC(=O)NCCCN1CCOCC1`, the inhibition is -6.5%.

In the case of `O=C(CNC(=O)Cc1ccccc1)N=Nc1c(O)[nH]c2ccc(Br)cc12`, the inhibition is 3.9%.

`COc1cc(OC)cc(C(=O)Nc2ccc(-c3nc4ccccc4o3)c(O)c2)c1`: the inhibition was 35.4%.

As to `COc1cc(OC)c(NS(=O)(=O)c2cn(C)cn2)cc1Cl`, the inhibition is 11.1%.

As for `O=C(CSc1nc(-c2ccccc2)cs1)Nc1cccc([N+](=O)[O-])c1`, the inhibition is 81.3% (active).

`CC(=O)N1CC(=O)N(CC(=O)Nc2ccc(Br)cc2)C1=S`: the inhibition is -1.67%.

`O=C(Nc1ccccc1)c1ccccc1NC(=O)C(F)(F)F`: the inhibition was 52.8%.

Consider `O=C(C1CCN(Cc2ccc(Cl)cc2)CC1)N1CCN(Cc2ccc3c(c2)OCO3)CC1`, for which the inhibition is -7.69%.

`CC(=O)NC(CC(=O)O)c1ccc(F)cc1` (configuration not stated): the inhibition was -5.08%.

Take `CCC(C(=O)OC)n1cnc2scc(-c3ccc(C)cc3)c2c1=O` (configuration not stated): the inhibition was -4.36%.

`Cc1ccc2[nH]c(=O)c(CN(C)S(=O)(=O)c3cccc4nonc34)cc2c1`: the inhibition is -4.87%.

`Cc1nc2nc[nH]n2c(=O)c1C/C=C/c1ccccc1`: the inhibition is -3.93%.

Take `COc1ccc(OC)c(-c2csc(NC(=O)C3=NNC(=O)CC3)n2)c1`: the inhibition is -5.75%.

`COc1ccc(-c2nn(-c3ccccc3)cc2/C=C2/SC(=S)N(CCCC(=O)O)C2=O)c(C)c1`: the inhibition is -11.2%.

Regarding `Cc1ccc(OCC(=O)Nc2ccccc2C(=O)NC2CC2)cc1C`, the inhibition is -4.84%.

`CC(C)Cn1c(=O)c2ccccc2n2c(CCC(=O)NCc3ccccn3)nnc12`: the inhibition was 17.2%.

For `COc1ccc(C=C(C#N)C#N)c(CSc2ccccn2)c1`, the inhibition is -2.53%.

Consider `CCCn1c(C)cc(/C=C(\C#N)C(=O)OCC(=O)Nc2cc(OC)c(OC)c(OC)c2)c1C`, for which the inhibition was 32.6% (active).

As to `COc1cccc(NC(=O)N2C3CCCC2CC(NC(C)=O)C3)c1` (configuration not stated), the inhibition was -2.41%.

`CCOc1ncccc1C(=O)NCCc1ccc(OC)cc1`: the inhibition was -6.94%.

`CCOc1ccc(N(CC(=O)NCCOc2ccccc2OC)S(=O)(=O)c2ccccc2)cc1`: the inhibition was 21.1%.

Regarding `CCOc1cc(C2C(C(=O)c3ccco3)=C(O)C(=O)N2Cc2ccccc2)ccc1O` (configuration not stated), the inhibition was -8.41%.

On to `O=C(N/N=C/c1ccc2c(c1)OCO2)C(=O)N1CCCC1`, for which the inhibition was 76.5% (active).

As for `CCn1ccnc1CN(C)C(=O)c1cc(COc2ccc(Cl)cc2OC)on1`, the inhibition was 49.5% (active).

With `Cc1ccc(NC(=O)c2c(NC(=O)CCC(=O)O)sc3c2CCCCC3)cc1`, the inhibition was 42.9% (active).

For `CCOC(=O)N1CCC(N2Cc3cccc(C(=O)Nc4ccc(S(=O)(=O)N(CC)CC)cc4)c3C2=O)CC1`, the inhibition is -14%.

Regarding `COc1ccc(C(C)NC(=O)C23CC4CC(CC(C4)C2)C3)cc1` (configuration not stated), the inhibition is -10.2%.

As to `COc1ccc(OC)c(C(=O)c2coc3ccc(OC)cc23)c1`, the inhibition is -7.11%.

For `Cc1cc(SCC(=O)c2ccccc2)nc(SCC(=O)c2ccccc2)n1`, the inhibition was 51.3%.

For `Nc1ccn(C2CC(O)C(CO)O2)c(=O)n1` (configuration not stated), the inhibition was -2.7%.

`NC(=O)c1sc2nc3c(c(-c4ccccc4)c2c1N)CCC3`: the inhibition is -11.8%.

For `Cc1ccc(C)c(N2CCN(C(=O)Cn3ncn4cccc4c3=O)CC2)c1`, the inhibition is -2.82%.

Consider `CC(=NC1CCN(Cc2ccccc2)CC1)c1c(O)[nH]c(=O)[nH]c1=O`, for which the inhibition is 21%.

As for `C/C(=N\Nc1ncc(Cl)cc1Cl)c1cccs1`, the inhibition was 101% (active).

As to `COc1ccc(NC(=O)Nc2cccc3cccnc23)cc1`, the inhibition is 79.2% (active).

On to `Cc1cc(C(=O)NC2CCCc3c2cnn3-c2cccc(C)c2C)c(C)o1` (configuration not stated), for which the inhibition was 3.44%.

In the case of `COc1ccc(NC(=O)C2COc3ccccc3O2)cc1` (configuration not stated), the inhibition was 70.7% (active).

For `Cc1c(C(C)(C)O)[nH]c2ccc(C#N)cc12`, the inhibition was 7.17%.

As for `COc1ccc(-c2ccc(C3C4C=CCCC4(C)C(=O)N3Cc3ccccc3)c(F)c2)cc1OC` (configuration not stated), the inhibition was -1.56%.

Regarding `CCN(CC)c1ccc2oc(=O)c(C)nc2c1`, the inhibition was 22% (active).

For `O=C(Nc1cnccn1)c1cccnc1`, the inhibition was 11%.

Turning to `Cc1ccccc1-n1c(C)cc(/C=C2\NC(=O)NC2=O)c1C`, the inhibition is 55.3% (active).

For `CC(C)c1ccc(NC(=O)Cn2ncc3ccccc32)cc1`, the inhibition is 74.2% (active).

As to `Cc1ccc(NC(=O)CCN2C(=O)c3ccccc3C2=O)cc1C`, the inhibition was 7.31%.

Regarding `COCCCNc1nc2ccccc2nc1NS(=O)(=O)c1ccc(F)cc1`, the inhibition is 2.37%.

In the case of `CCOC(=O)C1(Cc2cccc(OC)c2)CCCN(S(=O)(=O)c2cccnc2)C1` (configuration not stated), the inhibition is -9.17%.

Turning to `COc1ccccc1CNC(=O)C1CCN(C(=O)[C@@H]2Cc3ccccc3CN2)CC1`, the inhibition is 13.3%.

In the case of `COc1ccc(C(=O)CC(=O)c2ccc(C)cc2)c(O)c1`, the inhibition is 5.12%.

For the molecule `COc1ccccc1NC(=O)c1cc(N2C(=O)C3C4CCC(C4)C3C2=O)ccc1Cl` (configuration not stated), the inhibition was -3.33%.

Take `Cc1ccccc1N1CC(C(=O)Nc2nnc(SCCC3OCCO3)s2)CC1=O` (configuration not stated): the inhibition is -4.6%.

Take `CCOC(=O)C1CCCN(CCSc2ccc(C)cc2)C1` (configuration not stated): the inhibition was 30%.

With `Cc1ccc(S(=O)(=O)N2CCC(C(=O)NCC3CCCO3)CC2)cc1` (configuration not stated), the inhibition is -25.2%.

For `CCOC(=O)c1[nH]c2c(c1C)C(=O)CC(c1ccc(N(C)C)cc1)C2` (configuration not stated), the inhibition is 2.86% (active).

Take `COc1ccc(S(=O)(=O)NCCc2cc3ccc(C)c(C)c3[nH]c2=O)cc1`: the inhibition is 1.8%.

Take `CCC(Cc1ccccc1)NS(=O)(=O)c1ccc2c(c1)NC(=O)CS2` (configuration not stated): the inhibition was 1.38%.

Regarding `Cc1ccc(OCCOCCOc2ccc(Br)cc2/C=N\NC(=O)c2ccncc2)cc1`, the inhibition was -5.78%.

For `O=C(Nc1ccc(CN2CCOCC2)cc1)c1cc(Cl)ccc1Cl`, the inhibition was -2.33%.

In the case of `COc1cccc(C(=O)OCc2cc(=O)oc3c(C)c(C)ccc23)c1OC`, the inhibition is 4.14%.
